In PubChem BioAssay AID1159580 (chemical genetic matrix, 2015):
Values joined by “and” are separate entries in the source; they are usually repeats but may differ in a detail not shown here. Equal entries are not always repeated. In all, about 5,500 compounds went through this assay and about 2,000 (36%) were called active. Roughly 18% stayed inconclusive and do not appear here. Rule as the data show it: active = normalized growth mostly below about 0.91 (no sharp cut-off); inconclusive = no clear call, values can overlap the other calls; inactive = mostly above about 0.92. The list shows a part of the results.

Assay: chemical genetic growth profiling, strain panel (AID 1159580);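 also: tested at 20 µM; growth read once vehicle control cultures reached saturation at 30 °C; 1 = growth at the plate median or of vehicle wells; lower values mean less growth of the strain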
Conditions: S. cerevisiae deletion strains, growth OD

Measured: normalized growth

CCCCC(=O)N(Cc1ccc(-c2ccccc2-c2nn[nH]n2)cc1)[C@H](C(=O)O)C(C)C
inactive: locus YAL013W, strain DEP1, active compounds read low 0.992 | locus YAL021C, strain ccr4, active compounds read low 0.974 | locus YAL026C, strain drs2, active compounds read low 0.982 | locus YAL030W, strain snc1, active compounds read low 0.993 | locus YBL061C, strain skt5, active compounds read low 0.994 | locus YBR009C, strain hhf1, active compounds read low 0.986 | locus YBR021W, strain FUR4, active compounds read low 0.993 | locus YBR023C, strain chs3, active compounds read low 1 | locus YBR171W, strain sec66, active compounds read low 0.986 | locus YBR229C, strain ROT2, active compounds read low 1 | locus YBR231C, strain swc5, active compounds read low 1.01 | locus YBR279W, strain paf1, active compounds read low 1 | locus YCL011C, strain gbp2, active compounds read low 0.981 | locus YCL016C, strain dcc1, active compounds read low 0.98 | locus YCL029C, strain bik1, active compounds read low 0.962 | locus YCL061C, strain MRC1, active compounds read low 0.971 | locus YCL069W, strain vba3, active compounds read low 0.99 | locus YCR088W, strain abp1, active compounds read low 0.99 | locus YDL005C, strain med2, active compounds read low 1 | locus YDL035C, strain GPR1, active compounds read low 0.987 | locus YDL040C, strain nat1, active compounds read low 0.992 | locus YDL074C, strain BRE1, active compounds read low 1 | locus YDL101C, strain DUN1, active compounds read low 0.988 | locus YDL134C, strain PPH21, active compounds read low 1.01 | locus YDL185W, strain tfp1, active compounds read low 0.932 | locus YDL192W, strain arf1, active compounds read low 0.972 | locus YDR001C, strain nth1, active compounds read low 0.974 | locus YDR069C, strain doa4, active compounds read low 0.993 | locus YDR101C, strain arx1, active compounds read low 0.995 | locus YDR137W, strain rgp1, active compounds read low 0.969 | locus YDR150W, strain NUM1, active compounds read low 0.972 | locus YDR159W, strain sac3, active compounds read low 0.946 | locus YDR162C, strain NBP2, active compounds read low 0.982 | locus YDR195W, strain ref2 1 | locus YDR297W, strain sur2, active compounds read low 0.994 | locus YDR318W, strain mcm21, active compounds read low 0.979 | locus YDR334W, strain swr1, active compounds read low 0.987 | locus YDR335W, strain msn5, active compounds read low 0.994 | locus YDR388W, active compounds read low 0.989 | locus YDR392W, strain spt3, active compounds read low 0.979 | locus YDR502C, strain sam2, active compounds read low 0.98 | locus YEL003W, strain gim4, active compounds read low 0.968 | locus YEL037C, strain rad23, active compounds read low 0.987 | locus YEL061C, strain CIN8 (second series), active compounds read low 0.976 | locus YEL061C, strain CIN8, active compounds read low 0.985 | locus YER015W, strain faa2, active compounds read low 1.01 | locus YER016W, strain bim1, active compounds read low 0.999 | locus YER110C, active compounds read low 0.973 | locus YER111C, strain swi4, active compounds read low 0.986 | locus YER155C, strain BEM2 (second series), active compounds read low 1.03 | locus YER155C, strain BEM2, active compounds read low 0.994 | locus YER167W, strain BCK2, active compounds read low 0.954 | locus YFR010W, strain ubp6, active compounds read low 0.995 | locus YGL078C, strain dbp3, active compounds read low 0.97 | locus YGL086W, strain mad1, active compounds read low 0.971 | locus YGL167C, strain pmr1, active compounds read low 0.999 | locus YGL173C, strain kem1, active compounds read low 1 | locus YGL227W, strain vid30, active compounds read low 0.985 | locus YGL240W, strain doc1, active compounds read low 1.01 | locus YGL248W, strain PDE1, active compounds read low 0.991 | locus YGL253W, strain hxk2, active compounds read low 0.986 | locus YGR078C, strain PAC10, active compounds read low 0.988 | locus YGR135W, strain pre9, active compounds read low 0.982 | locus YGR229C, strain SMI1, active compounds read low 0.969 | locus YGR252W, strain gcn5, active compounds read low 1.1 | locus YHR013C, strain ard1, active compounds read low 1 | locus YHR027C, strain rpn1, active compounds read low 0.994 | locus YHR030C, strain SLT2, active compounds read low 0.984 and 0.959 | locus YHR079C, strain IRE1 (second series), active compounds read low 0.978 | locus YHR079C, strain IRE1, active compounds read low 0.955 | locus YHR094C, strain hxt1, active compounds read low 0.972 | locus YHR129C, strain ARP1, active compounds read low 0.999 | locus YHR142W, strain chs7, active compounds read low 0.96 | locus YHR200W, strain rpn10, active compounds read low 0.974 | locus YIL066C, strain RNR3, active compounds read low 0.991 | locus YIL073C, strain SPO22, active compounds read low 0.887 | locus YIL125W, strain kgd1, active compounds read low 0.954 | locus YIR030C, strain dcg1, active compounds read low 0.991 | locus YJL092W, strain hpr5, active compounds read low 0.986 | locus YJL095W, strain BCK1 (second series), active compounds read low 0.996 | locus YJL095W, strain BCK1, active compounds read low 0.992 and 0.987 | locus YJL115W, strain asf1, active compounds read low 0.971 | locus YJL129C, strain trk1, active compounds read low 1.01 | locus YJL134W, strain LCB3, active compounds read low 0.992 | locus YJL154C, strain vps35, active compounds read low 0.986 | locus YJL164C, strain tpk1, active compounds read low 0.988 | locus YJL166W, strain qcr8, active compounds read low 0.999 | locus YJL168C, strain set2, active compounds read low 0.984 | locus YJL187C, strain SWE1 (second series), active compounds read low 0.983 | locus YJL187C, strain SWE1, active compounds read low 0.99 | locus YJR043C, strain POL32, active compounds read low 0.979
